From PubChem BioAssay AID1159580 (chemical genetic matrix, 2015)
Out of some 5,500 compounds screened, about 2,000 (36%) were called active. Roughly 18% stayed inconclusive and do not appear here. Rule as the data show it: active = normalized growth mostly below about 0.91 (no sharp cut-off); inconclusive = no clear call, values can overlap the other calls; inactive = mostly above about 0.92. The list shows a part of the results.

Assay: chemical genetic growth profiling, strain panel (AID 1159580);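 also: tested at 20 µM; growth read once vehicle control cultures reached saturation at 30 °C; 1 = growth at the plate median or of vehicle wells; lower values mean less growth of the strain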
Details: S. cerevisiae deletion strains, growth OD

Measured: normalized growth

Cc1ccc(-c2nc(NS(=O)(=O)c3cccc4nonc34)sc2C)cc1Cl
inactive: locus YAR019C, strain CDC15, active compounds read low 0.965 | locus YBL105C, strain PKC1, active compounds read low 0.972 | locus YBR135W, strain CKS1, active compounds read low 0.967 | locus YBR136W, strain MEC1, active compounds read low 0.973 | locus YBR160W, strain CDC28, active compounds read low 0.959 | locus YDL017W, strain CDC7, active compounds read low 0.97 | locus YDL028C, strain MPS1, active compounds read low 0.976 | locus YDL101C, strain DUN1, active compounds read low 0.962 | locus YDL108W, strain KIN28, active compounds read low 0.975 | locus YDL132W, strain cdc53, active compounds read low 0.964 | locus YDL214C, strain PRR2, active compounds read low 0.984 | locus YDR052C, strain DBF4, active compounds read low 0.972 | locus YDR054C, strain cdc34, active compounds read low 0.961 | locus YDR226W, strain ADK1, active compounds read low 0.97 | locus YDR477W, strain SNF1, active compounds read low 0.975 | locus YER123W, strain YCK3, active compounds read low 1 | locus YER133W, strain GLC7, active compounds read low 0.994 | locus YFL009W, strain cdc4, active compounds read low 0.972 | locus YFL029C, strain CAK1, active compounds read low 0.946 | locus YFR003C, strain YPI1, active compounds read low 0.965 | locus YFR019W, strain FAB1, active compounds read low 0.997 | locus YFR028C, strain CDC14, active compounds read low 0.964 | locus YGR040W, strain KSS1, active compounds read low 0.962 | locus YGR052W, strain FMP48, active compounds read low 1.07 | locus YGR092W, strain DBF2, active compounds read low 0.991 | locus YHR030C, strain SLT2, active compounds read low 1.06 | locus YHR079C, strain IRE1, active compounds read low 1.07 | locus YHR082C, strain KSP1, active compounds read low 1.09 | locus YHR205W, strain SCH9, active compounds read low 0.981 | locus YIL147C, strain SLN1, active compounds read low 0.972 | locus YJL095W, strain BCK1, active compounds read low 1.06 | locus YJL128C, strain PBS2, active compounds read low 0.975 | locus YJL157C, strain FAR1, active compounds read low 0.999 | locus YJR016C, strain ILV3, active compounds read low 0.972 | locus YJR066W, strain TOR1 (second series), active compounds read low 0.985 | locus YJR066W, strain TOR1, active compounds read low 1.1 | locus YKL048C, strain ELM1, active compounds read low 0.981 | locus YKL067W, strain YNK1, active compounds read low 1 | locus YKL101W, strain HSL1, active compounds read low 0.967 | locus YKL193C, strain SDS22, active compounds read low 0.968 | locus YKL203C, strain TOR2, active compounds read low 1.04 | locus YLR113W, strain HOG1, active compounds read low 0.963 | locus YLR133W, strain CKI1, active compounds read low 0.978 | locus YLR403W, strain SFP1, active compounds read low 0.985 | locus YML070W, strain DAK1, active compounds read low 0.987 | locus YMR001C, strain CDC5, active compounds read low 0.967 | locus YMR205C, strain PFK2 (second series), active compounds read low 0.981 | locus YMR277W, strain FCP1, active compounds read low 0.975 | locus YNL006W, strain LST8, active compounds read low 0.967 | locus YNL020C, strain ARK1, active compounds read low 0.978 | locus YNL161W, strain CBK1, active compounds read low 0.959 | locus YNL183C, strain NPR1, active compounds read low 1.01 | locus YNL207W, strain RIO2, active compounds read low 0.953 | locus YNL222W, strain SSU72, active compounds read low 0.947 | locus YNL307C, strain MCK1 (second series), active compounds read low 0.984 | locus YOL078W, strain AVO1, active compounds read low 0.951 | locus YOL136C, strain PFK27, active compounds read low 0.999 | locus YOR061W, strain CKA2, active compounds read low 0.988 | locus YOR119C, strain RIO1, active compounds read low 1.03 | locus YOR231W, strain MKK1, active compounds read low 1.01 | locus YOR329C, strain SCD5, active compounds read low 0.973 | locus YPL031C, strain PHO85, active compounds read low 0.993 | locus YPL153C, strain RAD53, active compounds read low 0.992 | locus YPL204W, strain HRR25, active compounds read low 0.991 | locus YPL209C, strain IPL1, active compounds read low 0.951 | locus YPL256C, strain CLN2, active compounds read low 1.01 | locus YPR025C, strain CCL1, active compounds read low 0.97 | locus YPR106W, strain ISR1, active compounds read low 0.963 | locus YPR111W, strain DBF20, active compounds read low 0.953 | strain NNK1, active compounds read low 0.971 | strain TSCII, active compounds read low 0.956
